Laboratory results reported in PubChem BioAssay AID1259313 (Sanford-Burnham Center for Chemical Genomics, 2017).
The whole screen tested about 340,000 compounds, of which about 8,500 (2.5%) were called active.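 Rule for the calls: active = melting temperature shift of at least 10% of the positive control shift, at one fixed dose; inactive = the rest.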 The full list was thinned out, with actives kept by preference.

These molecules were tested on Glutamate receptor ionotropic, NMDA 3A (GRIN3A) ligand-binding domain (assay: binders of NR3A ligand-binding domain, primary screen, biophysical, differential scanning fluorimetry, uHTS (AID 1259313)). Conditions: NR3A LBD differential scanning fluorimetry, at 25 µM, active compounds read high, 0% = protein alone, 100% = glycine-bound protein.

Tm shift relative to glycine control, active:
COc1ccc(OC)c(C2C3=C(N=c4s/c(=C\c5cccc(O)c5)c(=O)n42)c2ccccc2CC3)c1 (stereo unspecified) 17.9%, O=C(Nc1ccc(NC(=O)c2cccs2)cc1)c1ccc2ccccc2c1 25.1%, COc1ccc(OC)c(Nc2nc(-c3ccc(O)c(O)c3)cs2)c1 19%, CCCNC(=O)c1ccccc1NC(=O)CSCc1ccc(OC)cc1 12.7%, Cc1ccc2c(=O)cc(C(=O)NCCc3ccc(S(N)(=O)=O)cc3)oc2c1C 10.6%, Fc1ccc(NC(=S)N2CCc3[nH]c4ccccc4c3C2)cc1 13.3%

Tm shift relative to glycine control, inactive:
CCOc1ccc(NC(=O)CCNC(=O)c2ccc(Br)cc2)cc1 -4.23%, COC(=O)CN(C(=S)Nc1ccc(Cl)cc1)C1CC(=O)N(c2ccc(OC)cc2)C1=O (stereo unspecified) 1.51%, O=C(CN1CCOCC1)Nc1c(Cl)cc(Cl)cc1Cl -2.33%, CCCCN(C(=O)c1nn(C)c(=O)c2ccccc12)c1c(N)n(CCC)c(=O)[nH]c1=O 0.36%, CC(C)Oc1ccc(S(=O)(=O)N2CCOCC2)cc1NC(=O)C1CCCC1 2.72%, COc1ccc(F)c(-c2nc(CN3CCC(c4ccccc4)CC3)c(C)o2)c1 -0.88%, COc1cccc(/C=C2\Sc3ccc(C(=O)NCC4CCCO4)cc3N(C)C2=O)c1 (stereo unspecified) -11.6%, O=C(Cn1c(-c2cscn2)nc2ccccc21)Nc1ccc(Cl)cc1 -2.29%, Cc1sc2ncnc(N3CCC(C(=O)Nc4nc5ccc(Cl)cc5s4)CC3)c2c1C 7.43%, CN1CCN(c2nc(Nc3ccc(O)cc3)nc3ccccc23)CC1 -0.23%, Cc1ccc(NC(=O)Nc2ccc3oc(C)nc3c2)cc1 -7.01%, CCCNC(=O)c1cnc(-c2ccccc2)nc1-c1ccccc1 -1.35%, O=C(Nc1ccc(N2CCOCC2)cc1)c1cccc(S(=O)(=O)N2CCOCC2)c1 1.57%, Cc1cc(C)c2c(c1)c(C)cc1nnc(SCC(=O)NCc3ccco3)n12 9.65%, CN(c1ccccc1)S(=O)(=O)c1cc(C(=O)Nc2nc3ccccc3[nH]2)ccc1Cl -0.62%, COc1ccc(-n2c(SCC(=O)NCc3ccco3)nnc2-c2c[nH]c3ccccc23)cc1 -3.71%, O=C(CSc1ccc(-c2ccco2)nn1)Nc1cccc(F)c1 -2.4%, COC(=O)c1cc(S(=O)(=O)N2CCN(c3cc(C)ccc3C)CC2)c[nH]1 -17%, COc1ccc(C(=O)NCc2nnc(SCC(=O)NC3=NCCS3)n2C)cc1 -1.86%, COC(=O)[C@]1(Cc2ccccc2)N[C@H](CN(C)S(=O)(=O)c2ccc(OC(F)(F)F)cc2)[C@@H]2C(=O)N(C)C(=O)[C@@H]21 -3.1%
